Test [1] addresses T1, Muscle, skeletal receptor tyrosine-protein kinase (Homo sapiens) (UniProt O15146).
T1 sequence (whole entry): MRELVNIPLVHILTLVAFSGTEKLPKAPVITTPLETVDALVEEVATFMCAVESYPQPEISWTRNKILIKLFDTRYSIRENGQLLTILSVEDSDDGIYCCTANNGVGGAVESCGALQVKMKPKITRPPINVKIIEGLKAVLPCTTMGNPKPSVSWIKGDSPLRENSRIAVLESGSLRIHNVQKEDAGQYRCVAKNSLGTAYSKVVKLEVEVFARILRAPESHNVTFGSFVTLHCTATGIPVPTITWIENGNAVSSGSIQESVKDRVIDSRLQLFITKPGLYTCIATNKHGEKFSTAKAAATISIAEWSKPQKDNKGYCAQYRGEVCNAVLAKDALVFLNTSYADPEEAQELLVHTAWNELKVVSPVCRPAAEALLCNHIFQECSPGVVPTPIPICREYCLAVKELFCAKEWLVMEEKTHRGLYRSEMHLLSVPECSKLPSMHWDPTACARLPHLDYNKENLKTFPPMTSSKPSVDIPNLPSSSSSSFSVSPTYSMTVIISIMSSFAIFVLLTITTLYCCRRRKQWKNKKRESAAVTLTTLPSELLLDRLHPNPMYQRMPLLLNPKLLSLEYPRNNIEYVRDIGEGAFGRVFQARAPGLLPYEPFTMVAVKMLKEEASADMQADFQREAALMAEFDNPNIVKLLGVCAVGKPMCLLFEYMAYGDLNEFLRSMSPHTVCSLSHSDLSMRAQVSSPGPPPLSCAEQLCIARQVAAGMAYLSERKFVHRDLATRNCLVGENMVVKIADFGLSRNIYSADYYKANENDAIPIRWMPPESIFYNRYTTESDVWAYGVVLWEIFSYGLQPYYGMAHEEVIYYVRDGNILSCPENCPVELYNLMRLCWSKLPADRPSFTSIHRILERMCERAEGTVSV
As to conditions: at 1 µM.

The target of test [2] is Platelet-derived growth factor receptor alpha (Homo sapiens) (UniProt P16234). Conditions: at 0.1 µM.
Sequence of Platelet-derived growth factor receptor alpha (Homo sapiens) (P16234 whole entry): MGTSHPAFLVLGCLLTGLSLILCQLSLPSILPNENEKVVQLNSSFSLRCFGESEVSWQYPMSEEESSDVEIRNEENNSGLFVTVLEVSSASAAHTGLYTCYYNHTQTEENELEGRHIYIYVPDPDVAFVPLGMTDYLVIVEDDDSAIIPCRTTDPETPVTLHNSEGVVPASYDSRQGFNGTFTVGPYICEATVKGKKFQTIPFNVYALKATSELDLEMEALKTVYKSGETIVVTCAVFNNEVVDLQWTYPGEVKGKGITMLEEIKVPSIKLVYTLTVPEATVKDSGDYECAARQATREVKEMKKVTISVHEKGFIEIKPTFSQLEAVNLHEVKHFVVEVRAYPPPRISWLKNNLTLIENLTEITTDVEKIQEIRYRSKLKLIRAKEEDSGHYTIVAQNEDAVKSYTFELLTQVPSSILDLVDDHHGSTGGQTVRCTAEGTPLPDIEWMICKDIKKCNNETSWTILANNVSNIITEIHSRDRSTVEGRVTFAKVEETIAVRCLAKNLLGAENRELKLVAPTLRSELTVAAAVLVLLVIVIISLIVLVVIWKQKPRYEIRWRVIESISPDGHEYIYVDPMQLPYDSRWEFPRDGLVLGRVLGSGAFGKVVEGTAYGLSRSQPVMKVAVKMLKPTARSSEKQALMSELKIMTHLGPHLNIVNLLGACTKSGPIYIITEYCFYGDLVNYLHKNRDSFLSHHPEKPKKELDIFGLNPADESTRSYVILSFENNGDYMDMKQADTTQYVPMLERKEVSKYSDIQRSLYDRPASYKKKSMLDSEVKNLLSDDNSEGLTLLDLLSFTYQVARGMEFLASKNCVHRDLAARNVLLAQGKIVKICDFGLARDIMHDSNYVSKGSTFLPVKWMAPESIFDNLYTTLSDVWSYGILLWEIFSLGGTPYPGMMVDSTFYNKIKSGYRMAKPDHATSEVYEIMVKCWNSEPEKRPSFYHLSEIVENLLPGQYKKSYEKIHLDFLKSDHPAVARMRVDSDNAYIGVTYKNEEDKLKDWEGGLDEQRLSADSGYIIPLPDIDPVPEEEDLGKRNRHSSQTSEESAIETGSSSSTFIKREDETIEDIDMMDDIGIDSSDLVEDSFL
The target is the same in test [3]. As to conditions: at 1 µM.
Test [4] has as its system Platelet-derived growth factor receptor alpha (Homo sapiens), P16234 [D842V]. As to conditions: at 0.1 µM.
For test [5] the test system is unchanged. As to conditions: at 1 µM.
For test [6], the system named is Platelet-derived growth factor receptor alpha (Homo sapiens), P16234 [T674I]. Conditions: at 0.1 µM.
Sequence of Platelet-derived growth factor receptor alpha (Homo sapiens), P16234 [T674I] (P16234 whole entry T674I): as the sequence (P16234 whole entry) above, with T674I counted along it
Test [7] has the same test system. Conditions: at 1 µM.
The subject of test [8] is Platelet-derived growth factor receptor alpha (Homo sapiens), P16234 [V561D]. Conditions: at 0.1 µM.
For test [9] the test system is unchanged. As to conditions: at 1 µM.
Test [10] deals with Platelet-derived growth factor receptor beta (Homo sapiens) (UniProt P09619). Conditions: at 0.1 µM.
Sequence of Platelet-derived growth factor receptor beta (Homo sapiens) (P09619 whole entry): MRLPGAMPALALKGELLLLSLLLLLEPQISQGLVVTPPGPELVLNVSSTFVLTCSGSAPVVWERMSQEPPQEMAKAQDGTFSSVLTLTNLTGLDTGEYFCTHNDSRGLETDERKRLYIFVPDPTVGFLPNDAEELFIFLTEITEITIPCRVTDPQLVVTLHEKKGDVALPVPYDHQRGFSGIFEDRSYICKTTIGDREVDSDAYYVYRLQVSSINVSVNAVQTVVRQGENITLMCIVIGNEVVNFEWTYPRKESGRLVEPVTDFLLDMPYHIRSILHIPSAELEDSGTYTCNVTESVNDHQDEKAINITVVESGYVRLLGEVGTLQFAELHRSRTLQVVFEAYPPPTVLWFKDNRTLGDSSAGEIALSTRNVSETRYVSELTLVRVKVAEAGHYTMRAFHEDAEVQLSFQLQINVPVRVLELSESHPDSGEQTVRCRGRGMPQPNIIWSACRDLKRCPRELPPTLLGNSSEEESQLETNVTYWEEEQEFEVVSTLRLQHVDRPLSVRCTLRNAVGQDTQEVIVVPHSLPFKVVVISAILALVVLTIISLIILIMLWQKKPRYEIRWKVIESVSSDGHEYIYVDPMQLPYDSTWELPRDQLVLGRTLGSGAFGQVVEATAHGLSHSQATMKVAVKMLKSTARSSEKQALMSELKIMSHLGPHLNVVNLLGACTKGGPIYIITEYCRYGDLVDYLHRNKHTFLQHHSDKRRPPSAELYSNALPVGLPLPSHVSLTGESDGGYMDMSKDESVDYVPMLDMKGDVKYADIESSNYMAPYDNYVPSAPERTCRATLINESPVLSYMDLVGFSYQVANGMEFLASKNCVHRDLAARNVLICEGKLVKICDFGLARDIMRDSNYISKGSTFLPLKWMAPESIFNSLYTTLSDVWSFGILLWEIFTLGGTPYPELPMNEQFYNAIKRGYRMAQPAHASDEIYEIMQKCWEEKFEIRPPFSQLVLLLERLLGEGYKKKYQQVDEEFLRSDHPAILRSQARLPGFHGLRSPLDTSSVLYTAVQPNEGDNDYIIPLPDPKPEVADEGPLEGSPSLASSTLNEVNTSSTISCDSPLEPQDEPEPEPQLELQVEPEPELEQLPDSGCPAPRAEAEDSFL

Sequence of Platelet-derived growth factor receptor alpha (Homo sapiens), P16234 [D842V] (P16234 whole entry D842V): as the sequence (P16234 whole entry) above, with D842V counted along it
Sequence of Platelet-derived growth factor receptor alpha (Homo sapiens), P16234 [V561D] (P16234 whole entry V561D): as the sequence (P16234 whole entry) above, with V561D counted along it

As usually defined, the inhibition is the relative decrease from the control value, in per cent. With `CCS(=O)(=O)c1ccc(OC)c(Nc2ncc(-c3ccccc3Cl)o2)c1`, the inhibition in [1] came to 8.58%; in test [2], 5.6%; in test [3], 16.2%; in test [4], 1.1%; in [5] it was 4.35%; in test [6], 0.38%. Also, the inhibition was 5.02% in test [7], 2.97% in test [8], 15.1% in test [9] and 4.1% in [10].

As to `Fc1ccc(-c2ncn(C3CCNCC3)c2-c2ccnc(Oc3ccc4c(c3)OCO4)n2)cc1`, the inhibition in [1] turned out to be 4.22%; in test [2], 11.8%; in test [3] it was 15.7%; in test [4], 2.99%; in test [5], 5.32%; in test [6], 11.5%. The inhibition amounted to 16.1% in test [7], 5.05% in [8], 5.41% in test [9] and 7.36% in [10].

Turning to `O=C1Nc2ccccc2/C1=C/Nc1ccc(-n2cncn2)cc1`, the inhibition is 30.9% in test [1]; 10.5% in test [2]; 45.5% in test [3]; 4.56% in test [4]; 24.2% in test [5]; 13.1% in test [6]. The inhibition is 67.2% in [7], 10.8% in [8], 44.8% in [9] and 7.25% in test [10].

Turning to `NC(=O)Cc1ccccc1Oc1nccc(-c2c(-c3ccc(F)cc3)ncn2C2CCNCC2)n1`, the inhibition was found to be 1.69% in test [1]; 3.58% in test [2]; 7.12% in [3]; 0.37% in [4]; 0.79% in test [5]; 3.6% in [6]. The inhibition in test [7] is 2.14%; in test [8], -0.19%; in test [9], 4.04%; in [10], 3.93%.

`N#Cc1ccc(Oc2nccc(-c3c(-c4ccc(F)cc4)ncn3C3CCNCC3)n2)cc1`: the inhibition was 0.9% in [1]; 4.83% in [2]; 10.1% in [3]; 3.33% in test [4]; 4.12% in [5]; 3.29% in [6]. In addition, the inhibition was determined as 8.12% in test [7], 3.7% in [8], 3.69% in test [9] and 2.5% in test [10].

On to `NS(=O)(=O)c1ccc(Nc2cc(-c3ccc(O)c(F)c3)n[nH]2)cc1`, for which the inhibition was found to be 41% in test [1]; 17% in [2]; 61.5% in [3]; 4.48% in [4]; 39.5% in test [5]; 11.1% in test [6]. Moreover, the inhibition in [7] was 73.5%; in test [8], 33.2%; in [9], 68.3%; in [10] it was 11.8%.

As for `CS(=O)(=O)CCNCc1ccc(-c2ccc3ncnc(Nc4ccc(OCc5ccccc5)c(Br)c4)c3c2)o1`, the inhibition in [1] was -1.75%; in test [2], 6.94%; in [3], 12.7%; in test [4] it was 2.31%; in test [5], 4.09%; in test [6], 2.28%. Further, the inhibition was 5.56% in [7], 3.03% in test [8], 5.85% in test [9] and 3.75% in [10].

On to `C#Cc1cccc(Nc2ncnc3ccc(OCCCCNCCS(C)(=O)=O)cc23)c1`, for which the inhibition worked out at 2.93% in [1]; 16.4% in [2]; 30.4% in test [3]; 6.83% in test [4]; 11.5% in [5]; 8.07% in test [6]. The inhibition in test [7] was 25.4%; in [8], 5.37%; in test [9] it was 10.6%; in [10], 9.53%.

As for `COc1cc2ncn(-c3cc(OCc4cccs4)c(C(N)=O)s3)c2cc1OC`, the inhibition in test [1] came to 12.1%; in test [2], 36%; in [3] it was 77.6%; in test [4], 19.4%; in test [5], 72.8%; in [6], 7.11%. Also, the inhibition was 57.7% in test [7], 24.7% in [8], 72.9% in test [9] and 31.2% in [10].

`Cc1ccc(C(=O)NC(C)C)cc1-c1ccc(C(=O)NCC2CC2)cc1`: the inhibition in test [1] is -2.53%; in test [2], 0.96%; in test [3] it was 2.31%; in test [4], 2.27%; in [5], 2.56%; in [6], 1.13%. Further, the inhibition in test [7] turned out to be 4.14%; in test [8] it was 1.87%; in test [9], 2.98%; in test [10], 0.76%.

For the molecule `COc1cccc(-n2cnc3c(N/N=C/c4ccncc4)ncnc32)c1`, the inhibition in test [1] was 17.1%; in test [2], 17.9%; in test [3] it was 53.6%; in [4], 4.61%; in [5], 45.6%; in test [6] it was 2.14%. For the same molecule, the inhibition in test [7] came to 18.3%; in test [8], 10.3%; in test [9], 51%; in [10], 13.2%.

In the case of `CNC(=O)c1cncc(/C=C/c2c(C)cccc2C)c1`, the inhibition was 5.15% in test [1]; 8.57% in test [2]; 34.4% in [3]; 0.09% in test [4]; 4.23% in test [5]; 0.35% in test [6]. The inhibition in test [7] was 1.37%; in test [8] it was 21.3%; in [9] it was 48%; in test [10] it was 7.03%.

Consider `CCS(=O)(=O)c1ccc(OC)c(Nc2ncc(-c3cccc(-c4ccccc4F)c3)o2)c1`, for which the inhibition in test [1] amounted to 5.48%; in test [2] it was 10.8%; in test [3], 49.7%; in [4], 6.19%; in test [5], 32.1%; in test [6] it was 3.61%. In addition, the inhibition was 6.31% in test [7], 18.5% in test [8], 60.4% in test [9] and 17.1% in test [10].

`COc1cc(Nc2ncc(-c3ccccc3)o2)cc(OC)c1OC`: the inhibition in test [1] was 14.5%; in [2], 17.7%; in test [3], 69.6%; in [4] it was 9.16%; in test [5], 43%; in [6] it was 27.4%. In addition, the inhibition stood at 77.7% in [7], 35.7% in [8], 76.1% in [9] and 23% in test [10].
